Consider 40 compounds from PubChem BioAssay (NCI).

Compounds without any hit were thinned out: in the full panel of roughly 79,000, 15% have a hit. Unmarked numbers belong to inactive results. Cut-off read from the data, not from the text of the source: active = growth inhibition above about 70%; inactive = the rest.

The nature of the first test: NCI Yeast Anticancer Drug Screen. Data for the mec2-1 strain (AID 157). As to conditions: S. cerevisiae mec2-1 strain, at 50.0 µM, stronger effect = higher value. The method in brief: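 Strain: mec2-1 (DNA repair/cell cycle alteration). Compound exposure, then growth measured; inhibition expressed relative to vehicle.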
As for `CC(=O)OC1/C=C(/C)CCC2OC2(C)CC2OC(=O)C3(CC3)C12` (stereo not given), the growth inhibition was -20.5%.
With `CCCCCCCCCCCC(=O)Nc1cc(Cl)c(OC)cc1OC`, the growth inhibition is 6.75%.
Take `CC(C)c1cccc(C(C)C)c1NC(=O)OC1CCCCC1C` (stereo not given): the growth inhibition is -17.6%.
On to `c1ccc(OCCCCN2CCNCC2)cc1`, for which the growth inhibition is -14.3%.
Same read-out and setting: in the case of `NC(N)=NCCCS` it was 11.3%; in that of `CCN(CC)CCCC(C)NC1CCCc2cc3c(cc21)C(=O)c1ccccc1C3=O` (stereo not given), 13.8%.
The same measure, in the same setting: in the case of `O=C(N/N=C/c1cccc(C(F)(F)F)c1)c1ccncc1` it was 6.7%; in that of `CC(C)C(=O)NCCc1ccccc1`, 0.45%.
In the case of `CC12OC(=O)CC1C(c1ccccc1)(c1ccccc1)O2` (stereo not given), the growth inhibition was -8%.
On to `Clc1ccc(OCc2nnc3n2N=C(c2ccc(Br)cc2)CS3)cc1`, for which the growth inhibition was 8.35%.
Turning to `O=C1NC(=O)C(c2cccc(F)c2)N1` (stereo not given), the growth inhibition is -12.3%.
Consider `COc1ccc2c(c1O)C1(CCN(C)C)CC(=O)CCC1C=C2` (stereo not given), for which the growth inhibition is -11.5%.
The same measure, in the same setting: in the case of `COc1cc(C(OC(C)=O)OC(C)=O)c(Cl)cc1OC(C)=O` it was 5.15%; in that of `CCc1nc(Nc2cccc(Cl)c2)c2cnn(-c3ccccc3)c2n1`, -8.35%.
Still for that read-out and setting: in the case of `O=C(O)c1ccc(C(=O)O)nc1` it was -4.75%; in that of `CN(C)CCCNC(=O)CCNC(=O)c1cc(NC(=O)c2cc(NC(=O)c3cc(NC(=O)c4nccn4C)cn3C)cn2C)cn1C`, -23.4%; in that of `O=COC1CCCCCC1`, -28.9%.
On the same count and under the same terms, under `CCS(=O)CCCN1CCc2ccccc2C1` (stereo not given) stands -0.95%; under `O=[N+]([O-])c1ccc(N/N=C/c2ccccc2O)c([N+](=O)[O-])c1`, 20.5%.
`C/C(=N\NC(=S)N1CC2CCC(CC2)C1)c1cccc(C)n1`: the growth inhibition was -1.45%.
Still for that read-out and setting: under `COC(=O)C1(C(=O)OC)CC(=O)c2c(OC(=O)c3cccc(OC)c3C#N)ccc(OC(=O)c3cccc(OC)c3C#N)c2C1` stands 3.95%; under `CN(C)CC(C)(C)CO`, -0.2%; under `CCCCCC(O)c1ccccc1` (stereo not given), -15.1%.
In the case of `C/C(=C/C(=O)O)CC/C=C(/C)C(=O)O`, the growth inhibition was -5.1%.
On the same count and under the same terms, in the case of `CC[N+](CC)=c1ccc2nc3c(cc(Nc4ccccc4)c4ccccc43)oc-2c1.[Cl][Zn][Cl]` it was 1.4%; in that of `Nc1nc2nn(-c3ccc(C(=O)NC(CCC(=O)O)C(=O)O)cc3)nc2c(=O)[nH]1` (stereo not given), 2.75%; in that of `OCC1CCNCC1`, 12.1%.
Same read-out and setting: under `CC(=O)OC1[C@H](OC(C)=O)C2=C(C)[C@@H](OC(C)=O)C[C@@]2(C(C)(C)O)[C@@H](OC(C)=O)[C@H]2[C@@]1(C)[C@@H](OC(C)=O)CC(OC(C)=O)[C@]21CO1` (stereo not given in full) stands 29.9%.
Still for that read-out and setting: in the case of `O=C(O)CCc1c[nH]c(=S)[nH]1` it was 3.75%; in that of `CC1(C)NC(c2ccccc2)c2ccsc2-n2cccc21` (stereo not given), -29.7%.
With `c1ccc(-c2cc3ccccc3c(-c3ccccc3)c2-c2ccccc2)cc1`, the growth inhibition was -1.75%.
Still for that read-out and setting: under `Cc1ccc(Nc2ccc(O)cc2)cc1` stands -2.1%; under `CCSC1(SCC)C(=O)OC2=C(CCCCC2)C1N(C)c1ccccc1` (stereo not given), -12.7%.
`Cn1ccc2c([N+](=O)[O-])cccc2c1=O`: the growth inhibition is 2%.
Still for that read-out and setting: in the case of `Nc1ccc(C(=O)O)c([N+](=O)[O-])c1` it was -2.45%.
Take `Nc1c(Cl)ncnc1NCCCCCCCCCCCCNc1ncnc(Cl)c1N`: the growth inhibition was 1.75%.
Same read-out and setting: in the case of `N#Cc1ccc(-n2cccc2)cc1` it was -1.6%; in that of `CCOC(=O)C1CC1C#N` (stereo not given), -11.9%; in that of `CCC(=O)c1ccc2ccccc2c1`, 3.75%.
On to `CC(C)NC1(C#N)CCN(Cc2ccccc2)CC1`, for which the growth inhibition is -45.1%.

Another test is described as follows: NCI Yeast Anticancer Drug Screen. Data for the sgs1 mgt1 strain (AID 161).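 Note: 0% = growth of cultures given vehicle only.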 The settings on record: S. cerevisiae sgs1 mgt1 strain, at 50.0 µM, stronger effect = higher value. The method in brief:
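Test agents were incubated with a DNA-repair-mutant yeast strain. Growth was then read and compared against vehicle-treated controls.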
On to `CC(=O)OC1/C=C(/C)CCC2OC2(C)CC2OC(=O)C3(CC3)C12` (stereo not given), for which the growth inhibition is -2%.
On the same count and under the same terms, under `CCCCCCCCCCCC(=O)Nc1cc(Cl)c(OC)cc1OC` stands 13.9%.
The same measure, in the same setting: in the case of `CC(C)c1cccc(C(C)C)c1NC(=O)OC1CCCCC1C` (stereo not given) it was 7%; in that of `c1ccc(OCCCCN2CCNCC2)cc1`, 14.3%; in that of `NC(N)=NCCCS`, 14.3%.
In the case of `CCN(CC)CCCC(C)NC1CCCc2cc3c(cc21)C(=O)c1ccccc1C3=O` (stereo not given), the growth inhibition was 38.1%.
Same read-out and setting: in the case of `O=C(N/N=C/c1cccc(C(F)(F)F)c1)c1ccncc1` it was 11.1%; in that of `CC(C)C(=O)NCCc1ccccc1`, -3.15%; in that of `CC12OC(=O)CC1C(c1ccccc1)(c1ccccc1)O2` (stereo not given), 4.1%.
As to `Clc1ccc(OCc2nnc3n2N=C(c2ccc(Br)cc2)CS3)cc1`, the growth inhibition is 8.8%.
Same read-out and setting: in the case of `O=C1NC(=O)C(c2cccc(F)c2)N1` (stereo not given) it was 9.7%; in that of `COc1ccc2c(c1O)C1(CCN(C)C)CC(=O)CCC1C=C2` (stereo not given), 9.55%; in that of `COc1cc(C(OC(C)=O)OC(C)=O)c(Cl)cc1OC(C)=O`, 17.1%.
Turning to `CCc1nc(Nc2cccc(Cl)c2)c2cnn(-c3ccccc3)c2n1`, the growth inhibition was -4.35%.
Consider `O=C(O)c1ccc(C(=O)O)nc1`, for which the growth inhibition was 0.95%.
In the case of `CN(C)CCCNC(=O)CCNC(=O)c1cc(NC(=O)c2cc(NC(=O)c3cc(NC(=O)c4nccn4C)cn3C)cn2C)cn1C`, the growth inhibition was -17.2%.
As to `O=COC1CCCCCC1`, the growth inhibition was -11.1%.
Take `CCS(=O)CCCN1CCc2ccccc2C1` (stereo not given): the growth inhibition is 13.9%.
Still for that read-out and setting: under `O=[N+]([O-])c1ccc(N/N=C/c2ccccc2O)c([N+](=O)[O-])c1` stands 4.8%; under `C/C(=N\NC(=S)N1CC2CCC(CC2)C1)c1cccc(C)n1`, 18.8%.
With `COC(=O)C1(C(=O)OC)CC(=O)c2c(OC(=O)c3cccc(OC)c3C#N)ccc(OC(=O)c3cccc(OC)c3C#N)c2C1`, the growth inhibition was -11.5%.
For the compound `CN(C)CC(C)(C)CO`, the growth inhibition was 3.85%.
For `CCCCCC(O)c1ccccc1` (stereo not given), the growth inhibition is 11.2%.
On the same count and under the same terms, under `C/C(=C/C(=O)O)CC/C=C(/C)C(=O)O` stands -1.25%.
On the same count and under the same terms, in the case of `CC[N+](CC)=c1ccc2nc3c(cc(Nc4ccccc4)c4ccccc43)oc-2c1.[Cl][Zn][Cl]` it was 22.2%; in that of `Nc1nc2nn(-c3ccc(C(=O)NC(CCC(=O)O)C(=O)O)cc3)nc2c(=O)[nH]1` (stereo not given), 12.9%; in that of `OCC1CCNCC1`, 0.1%.
Same read-out and setting: under `CC(=O)OC1[C@H](OC(C)=O)C2=C(C)[C@@H](OC(C)=O)C[C@@]2(C(C)(C)O)[C@@H](OC(C)=O)[C@H]2[C@@]1(C)[C@@H](OC(C)=O)CC(OC(C)=O)[C@]21CO1` (stereo not given in full) stands -20.3%; under `O=C(O)CCc1c[nH]c(=S)[nH]1`, -5.85%.
`CC1(C)NC(c2ccccc2)c2ccsc2-n2cccc21` (stereo not given): the growth inhibition was -15.7%.
The same measure, in the same setting: under `c1ccc(-c2cc3ccccc3c(-c3ccccc3)c2-c2ccccc2)cc1` stands -4.8%; under `Cc1ccc(Nc2ccc(O)cc2)cc1`, 29.5%.
The same measure, in the same setting: in the case of `CCSC1(SCC)C(=O)OC2=C(CCCCC2)C1N(C)c1ccccc1` (stereo not given) it was -14.4%; in that of `Cn1ccc2c([N+](=O)[O-])cccc2c1=O`, 2.55%; in that of `Nc1ccc(C(=O)O)c([N+](=O)[O-])c1`, -0.5%.
On the same count and under the same terms, in the case of `Nc1c(Cl)ncnc1NCCCCCCCCCCCCNc1ncnc(Cl)c1N` it was 26.1%; in that of `N#Cc1ccc(-n2cccc2)cc1`, 7.35%; in that of `CCOC(=O)C1CC1C#N` (stereo not given), 9%.
As for `CCC(=O)c1ccc2ccccc2c1`, the growth inhibition was -0.65%.
`CC(C)NC1(C#N)CCN(Cc2ccccc2)CC1`: the growth inhibition is -41.4%.
